Results taken from PubChem BioAssay (EPA / NIEHS).
Inconclusive results are not listed. Active and inactive are the calls of the source. How the source made its calls, unless noted: active means hit-call score of the fitted dose curve at least 0.9, where 1 is the maximum; inactive means score below 0.9.

Columns and labels:
[1] = read-out: Nuclear factor erythroid 2-related factor 2 (Homo sapiens) (UniProt Q16236); experiment: LTEA_HepaRG_NFE2L2: Life Technologies and Expression Analysis (LTEA) Assay for Nuclear factor erythroid 2-related factor 2 (NFE2L2) Transcription Factor using HepaRG (AID 2283527); conditions: mRNA level, 48 h; actives raise or lower the signal;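 further: TaqMan qRT-PCR transcript level normalised to ACTB GAPDH and POLR2A housekeeping genes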
Outline: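 Differentiated human HepaRG cells, serum-free induction medium, exposed 48 h in duplicate to eight half-log concentrations up to 100 uM in 0.5% DMSO. NFE2L2 mRNA by Fluidigm TaqMan qRT-PCR, normalised to ACTB, GAPDH, POLR2A; bidirectional change versus DMSO.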

[2] = read-out: succinate dehydrogenase complex iron sulfur subunit B (SDHB), SDHB (gene 6390); experiment: LTEA_HepaRG_SDHB: Life Technologies and Expression Analysis (LTEA) Assay for succinate dehydrogenase complex iron sulfur subunit B (SDHB) using HepaRG (AID 2283528); conditions: mRNA level, 48 h; actives raise or lower the signal
Outline: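 Readout is SDHB transcript level by qRT-PCR, normalised to three housekeeping genes and fitted bidirectionally against 0.5% DMSO vehicle. Human HepaRG cells were treated for 48 h at up to 100 uM.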

[3] = read-out: Signal transducer and activator of transcription 3 (Homo sapiens) (UniProt P40763); experiment: LTEA_HepaRG_STAT3: Life Technologies and Expression Analysis (LTEA) Assay for Signal transducer and activator of transcription (STAT3) using HepaRG (AID 2283529); conditions: mRNA level, 48 h; actives raise or lower the signal
Outline: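 Differentiated HepaRG cells, serum-free induction medium, dosed 48 h in duplicate, 8 half-log concentrations from 100 uM in 0.5% DMSO. STAT3 mRNA by qRT-PCR, normalised to ACTB, GAPDH, POLR2A; bidirectional fit versus DMSO.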

[4] = read-out: solute carrier (SLCO1B1), SLCO1B1 (gene 10599); experiment: LTEA_HepaRG_SLCO1B1: Life Technologies and Expression Analysis (LTEA) Assay for solute carrier (SLCO1B1) using HepaRG (AID 2283530); conditions: mRNA level, 48 h; actives raise or lower the signal
Outline: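 Gain or loss of SLCO1B1 mRNA is fitted against the 0.5% DMSO vehicle in human HepaRG liver cells treated 48 h at up to 100 uM in half-log steps. Expression comes from qRT-PCR normalized to endogenous controls.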

[5] = read-out: sulfotransferase 2A1 (SULT2A1), SULT2A1 (gene 6822); experiment: LTEA_HepaRG_SULT2A1: Life Technologies and Expression Analysis (LTEA) Assay for sulfotransferase 2A1 (SULT2A1) using HepaRG (AID 2283531); conditions: mRNA level, 48 h; actives raise or lower the signal
Outline: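 Cells were plated and cultured 48 h, switched to serum-free induction medium, then dosed in duplicate for 48 h (8 concentrations, max 100 uM). RNA was isolated and SULT2A1 expression measured by qRT-PCR; gain or loss of signal fitted relative to DMSO.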

[6] = read-out: Transforming Growth Factor (TGFA), TGFA (gene 7039); experiment: LTEA_HepaRG_TGFA: Life Technologies and Expression Analysis (LTEA) Assay for Transforming Growth Factor (TGFA) using HepaRG (AID 2283532); conditions: mRNA level, 48 h; actives raise or lower the signal
Outline: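 Differentiated HepaRG cells exposed 48 hours in serum-free induction medium, 0.5% DMSO vehicle, 8-point half-log series from 100 uM, in duplicate. TGFA mRNA by TaqMan qRT-PCR, normalised to ACTB, GAPDH, POLR2A; bidirectional fit versus DMSO.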

[7] = read-out: TIMP1, TIMP1 (gene 7076); experiment: LTEA_HepaRG_TIMP1: Life Technologies and Expression Analysis (LTEA) Assay for TIMP1 using HepaRG (AID 2283534); conditions: mRNA level, 48 h; actives raise or lower the signal;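 further: TaqMan qRT-PCR signal normalized to ACTB GAPDH and POLR2A housekeeping genes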
Outline: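 We dosed human liver HepaRG cultures for 48 hours with up to 100 uM test chemical and measured TIMP1 expression by qRT-PCR. Activity in either direction is fitted relative to the 0.5% DMSO vehicle.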

[8] = read-out: Tumor necrosis factor receptor 1 (TNFRSF1A), TNFRSF1A (gene 7132); experiment: LTEA_HepaRG_TNFRSF1A: Life Technologies and Expression Analysis (LTEA) Assay for Tumor necrosis factor receptor 1 (TNFRSF1A) using HepaRG (AID 2283535); conditions: mRNA level, 48 h; actives raise or lower the signal
Outline: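 Expression of TNFRSF1A in human HepaRG liver cells was measured by qRT-PCR 48 h after chemical dosing (maximum 100 uM). Bidirectional curve fitting used 0.5% DMSO as baseline.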

[9] = read-out: Thyroid Hormone Responsive (THRSP), THRSP (gene 7069); experiment: LTEA_HepaRG_THRSP: Life Technologies and Expression Analysis (LTEA) Assay for Thyroid Hormone Responsive (THRSP) using HepaRG (AID 2283536); conditions: mRNA level, 48 h; actives raise or lower the signal
Outline: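 Differentiated HepaRG cells treated 48 h in serum-free induction medium with 8 half-log concentrations up to 100 uM (0.5% DMSO), duplicates. THRSP mRNA by TaqMan qRT-PCR normalised to ACTB, GAPDH, POLR2A; bidirectional fit versus DMSO.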

[10] = read-out: Cellular tumor antigen p53 (Homo sapiens) (UniProt P04637); experiment: LTEA_HepaRG_TP53: Life Technologies and Expression Analysis (LTEA) Assay for Tumor Protein P53 (TP53) using HepaRG (AID 2283537); conditions: mRNA level, 48 h; actives raise or lower the signal
Outline: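 Read-out is TP53 transcript level by microfluidic qRT-PCR, normalised to three housekeeping genes and fitted bidirectionally against DMSO. Human HepaRG cells received compounds for 48 h, highest concentration 100 uM.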

[11] = read-out: UDP glucuronosyltransferase (UGT1A1), UGT1A1 (gene 54658); experiment: LTEA_HepaRG_UGT1A1: Life Technologies and Expression Analysis (LTEA) Assay for UDP glucuronosyltransferase (UGT1A1) using HepaRG (AID 2283538); conditions: mRNA level, 48 h; actives raise or lower the signal
Outline: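 Readout is UGT1A1 transcript level by qRT-PCR, normalized to three housekeeping genes, after 48 h chemical treatment of HepaRG cells. Concentrations ran from 100 uM down in half-log steps with 0.5% DMSO, and gain or loss relative to DMSO was fitted.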

[12] = read-out: UDP glucuronosyltransferase (UGT1A6), UGT1A6 (gene 54578); experiment: LTEA_HepaRG_UGT1A6: Life Technologies and Expression Analysis (LTEA) Assay for UDP glucuronosyltransferase (UGT1A6) using HepaRG (AID 2283539); conditions: mRNA level, 48 h; actives raise or lower the signal
Outline: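 Endpoint is UGT1A6 transcript induction or loss in a human liver cell line, quantified by TaqMan qRT-PCR 48 h after dosing. Concentrations ran from 100 uM downward in half-log steps in 0.5% DMSO; activity was fitted in both directions versus vehicle.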

[13] = read-out: X-box binding protein 1 (XBP1), XBP1 (gene 7494); experiment: LTEA_HepaRG_XBP1: Life Technologies and Expression Analysis (LTEA) Assay for X-box binding protein 1 (XBP1) using HepaRG (AID 2283540); conditions: mRNA level, 48 h; actives raise or lower the signal
Outline: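 Human HepaRG monolayers receive test chemical for 48 h across an eight-point half-log series starting at 100 uM. XBP1 mRNA gain or loss is scored against DMSO by qRT-PCR.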

[14] = LTEA_HepaRG_LDH_cytotoxicity: Cytotoxicity Assessment in the Life Technologies and Expression Analysis (LTEA) Assay (AID 2283563; active means hit-call score of the fitted dose curve at least 0.9, where 1 is the maximum)
Outline: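 Human HepaRG hepatic cells are treated with test chemicals for 48 h at up to 100 uM in 0.5% DMSO. Cytotoxicity is scored from medium LDH against the vehicle control.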

[15] = TOX21_p53_BLA_p2_viability: Viability Assessment in the Tox21 HCT-116 p53 Agonism Beta-lactamase Assay, Phase 2 (AID 2283591; active means hit-call score of the fitted dose curve at least 0.9, where 1 is the maximum;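 further: compound exposure lasted 16 h at 37 °C; actives lower the ATP signal meaning cytotoxicity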)
Outline: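 HCT116 p53-bla cells, 4000/well, dosed after 5 h plating (217-fold dilution of DMSO stocks) and incubated 16 h at 37C. Viability taken as cellular ATP by CellTiter-Glo luminescence after 30 min RT; signal loss marks cytotoxicity.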

[16] = molecular target: Cellular tumor antigen p53 (Homo sapiens) (UniProt P04637); experiment: TOX21_p53_BLA_p2_ratio: Tox21 HCT-116 p53 Agonism Beta-lactamase Assay, Ratio, Phase 2 (AID 2283592; active means hit-call score of the fitted dose curve at least 0.9, where 1 is the maximum)
Sequence of Cellular tumor antigen p53 (Homo sapiens) (P04637 whole entry, looked up): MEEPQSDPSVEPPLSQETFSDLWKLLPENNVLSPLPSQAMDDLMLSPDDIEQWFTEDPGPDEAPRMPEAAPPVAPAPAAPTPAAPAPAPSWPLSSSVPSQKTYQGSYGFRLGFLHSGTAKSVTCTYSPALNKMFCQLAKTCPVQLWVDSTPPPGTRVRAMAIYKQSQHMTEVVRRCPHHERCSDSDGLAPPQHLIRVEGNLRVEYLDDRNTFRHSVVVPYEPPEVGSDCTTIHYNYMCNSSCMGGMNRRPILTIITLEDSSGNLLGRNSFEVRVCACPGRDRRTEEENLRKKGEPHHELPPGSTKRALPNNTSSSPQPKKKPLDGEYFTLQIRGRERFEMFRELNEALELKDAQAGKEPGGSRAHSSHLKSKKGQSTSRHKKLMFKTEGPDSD
Outline: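 An inducible beta-lactamase reporter in HCT116 cells signals p53 pathway activation. After 16 h chemical exposure at 37C, cells load CCF4-AM substrate for 2 h at room temperature; activity is the cleaved/uncleaved emission ratio relative to DMSO.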

[17] = TOX21_p53_BLA_p3_viability: Viability Assessment in the Tox21 HCT-116 p53 Agonism Beta-lactamase Assay, Phase 3 (AID 2283593; active means hit-call score of the fitted dose curve at least 0.9, where 1 is the maximum;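 further: cells exposed to compound for 16 h before reading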)
Outline: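 HCT116 cells, 4000/well, dosed 5 h after plating by pin transfer (217-fold dilution from DMSO stock) and incubated 16 h at 37C, 5% CO2. Viability read as ATP luminescence with CellTiter-Glo after 30 min at room temperature.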

[18] = molecular target: Cellular tumor antigen p53 (Homo sapiens) (UniProt P04637); experiment: TOX21_p53_BLA_p3_ratio: Tox21 HCT-116 p53 Agonism Beta-lactamase Assay, Ratio, Phase 3 (AID 2283596; active means hit-call score of the fitted dose curve at least 0.9, where 1 is the maximum)
Outline: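 HCT116 p53-bla cells (4000/well) given compound in DMSO (217-fold dilution) after 5 h, incubated 16 h at 37C. CCF4-AM substrate 2 h at room temperature; 460/530 nm emission ratio, gain fitted against DMSO.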

[19] = ATG_XTT_Cytotoxicity: Cytotoxicity Assessment in the Attagene TRANS-FACTORIAL HepG2 Assay (AID 2283584; active means hit-call score of the fitted dose curve at least 0.9, where 1 is the maximum)
Outline: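 Transfect HepG2 with GAL4-UAS reporter units, dose compound, incubate 24 h, then measure viable cell number by XTT. Fit concentration response against DMSO baseline.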

[20] = read-out: Transforming Growth Factor (TGFB1), TGFB1 (gene 7040); experiment: LTEA_HepaRG_TGFB1: Life Technologies and Expression Analysis (LTEA) Assay for Transforming Growth Factor (TGFB1) Transporter using HepaRG (AID 2283533); conditions: mRNA level, 48 h; actives raise or lower the signal
Outline: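 Expression change of TGFB1 in human HepaRG cells is measured after a 48 h chemical exposure, up to 100 uM in 0.5% DMSO vehicle. Curves are fitted in both directions relative to the DMSO baseline.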

Measured: AC50

Sequence of Signal transducer and activator of transcription 3 (Homo sapiens) (P40763 whole entry, looked up): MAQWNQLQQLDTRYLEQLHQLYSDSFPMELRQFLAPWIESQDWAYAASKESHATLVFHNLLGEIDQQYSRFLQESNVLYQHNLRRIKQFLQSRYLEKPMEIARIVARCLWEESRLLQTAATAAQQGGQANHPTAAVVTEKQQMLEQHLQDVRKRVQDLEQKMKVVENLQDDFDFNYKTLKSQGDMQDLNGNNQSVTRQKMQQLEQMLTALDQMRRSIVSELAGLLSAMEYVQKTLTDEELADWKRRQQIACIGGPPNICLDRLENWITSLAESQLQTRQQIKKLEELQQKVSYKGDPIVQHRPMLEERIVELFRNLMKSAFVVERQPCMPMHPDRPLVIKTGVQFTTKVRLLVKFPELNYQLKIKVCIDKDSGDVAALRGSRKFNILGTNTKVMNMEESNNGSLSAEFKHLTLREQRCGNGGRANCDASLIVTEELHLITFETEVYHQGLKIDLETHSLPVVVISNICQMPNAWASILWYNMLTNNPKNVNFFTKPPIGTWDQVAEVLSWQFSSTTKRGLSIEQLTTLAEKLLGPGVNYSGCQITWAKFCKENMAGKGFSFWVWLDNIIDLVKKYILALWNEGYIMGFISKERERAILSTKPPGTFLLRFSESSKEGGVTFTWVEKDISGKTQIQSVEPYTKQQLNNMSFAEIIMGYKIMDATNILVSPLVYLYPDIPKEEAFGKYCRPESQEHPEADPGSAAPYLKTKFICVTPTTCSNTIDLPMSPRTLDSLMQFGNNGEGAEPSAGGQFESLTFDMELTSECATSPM
Sequence of Nuclear factor erythroid 2-related factor 2 (Homo sapiens) (Q16236 whole entry, looked up): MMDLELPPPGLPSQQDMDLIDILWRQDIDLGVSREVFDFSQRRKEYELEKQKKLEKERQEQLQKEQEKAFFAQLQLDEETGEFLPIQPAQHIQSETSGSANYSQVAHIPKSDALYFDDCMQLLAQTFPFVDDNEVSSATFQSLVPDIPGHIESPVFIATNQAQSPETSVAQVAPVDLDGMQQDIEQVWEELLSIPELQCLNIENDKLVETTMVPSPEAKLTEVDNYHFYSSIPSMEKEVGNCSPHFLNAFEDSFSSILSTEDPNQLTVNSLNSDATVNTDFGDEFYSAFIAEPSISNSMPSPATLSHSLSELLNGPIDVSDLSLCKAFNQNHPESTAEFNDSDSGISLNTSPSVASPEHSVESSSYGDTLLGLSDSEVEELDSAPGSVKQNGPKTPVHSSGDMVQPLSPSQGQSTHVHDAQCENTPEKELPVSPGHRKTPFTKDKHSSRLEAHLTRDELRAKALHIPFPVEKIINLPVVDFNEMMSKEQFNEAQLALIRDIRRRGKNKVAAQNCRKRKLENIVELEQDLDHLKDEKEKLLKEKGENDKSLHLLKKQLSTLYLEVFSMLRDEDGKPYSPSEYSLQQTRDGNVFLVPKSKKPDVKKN

S=C1NCCN1
active: [4] 0.24 µM
not listed: [19] | [20]
inactive: all other assays above

CCC(CC)Nc1c([N+](=O)[O-])cc(C)c(C)c1[N+](=O)[O-]
active: [4] 50 µM | [9] 36.7 µM | [11] 28.2 µM
not listed: [20]
inactive: all other assays above

CCC(=NOC/C=C/Cl)C1=C(O)CC(C2CCOCC2)CC1=O (stereo not given)
not listed: [2] | [16] | [18] | [19]
inactive: all other assays above

CCOP(=S)(Oc1cnc(C(C)(C)C)nc1)OC(C)C (stereo not given)
active: [9] 68.5 µM
not listed: [13] | [14] | [15] | [17] | [18] | [19] | [20]
inactive: all other assays above

COc1ccc(C(=CC(=O)N2CCOCC2)c2ccc(Cl)cc2)cc1OC
active: [9] 63.8 µM | [11] 11.1 µM
not listed: [16] | [17] | [20]
inactive: all other assays above

CCc1cccc(C)c1N(C(=O)CCl)C(C)COC (stereo not given)
active: [11] 20.5 µM
not listed: [13] | [14] | [20]
inactive: all other assays above

COP(=O)(NC(C)=O)SC (stereo not given)
not listed: [8] | [13] | [14] | [19] | [20]
inactive: all other assays above
